HTT aggregate: mutant huntingtin aggregation inhibition; PC12 HttQ103-GFP aggregates, Acumen cytometry, 40 h; Potency, µM (titrated, usually from 46.1 µM), for inactives: top-dose activity change, negative = inhibition, actives largely listed as inhibitors; 1.1% of 220,000 active; AID 1688; note: potency is the fitted concentration of half-maximal effect; % is set by controls: 0 for no effect and ±100 for the full control effect; nearly all actives have a fitted effect of over 60% in size
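Huntingtin Q103 exon 1–GFP aggregates in induced PC12 cells (100 nM tebufenozide) were quantified by cytometry from lysates, with compounds dosed in titration.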
ALDH1A1 block: blocks purified human ALDH1A1 activity. P00352. Purified ALDH1A1, NADH fluorescence, propionaldehyde substrate. Potency, µM (top dose mostly 75.3 µM), for the others: top-dose activity, negative = inhibition, usual class: inhibitors. 7.3% of 220,000 active. AID 1030; active = well fitted inhibition curve with a large enough effect, not every such curve was filed as active; inconclusive = small, poorly fitted or top-dose-only effect, or another doubt; inactive = no such curve, though single readings can be large or run the other way;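 note: potency is the fitted concentration of half-maximal effect; plate controls were no enzyme wells and a reference inhibitor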
IMPase Li cell: cell-permeable IMPase inhibitors with lithium potentiation; CHO-M1 cells, IP1 TR-FRET (IP-One), carbachol + lithium; Potency, µM (series often up to 59.4 µM), for the others: at the highest dose activity, negative = IMPase inhibition, usual class: inhibitors; 0.35% of 210,000 active; AID 1457;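 note: IP1 builds up when IMPase is blocked and the TR-FRET signal falls; potency is the fitted concentration of half-maximal effect; plate controls were basal vehicle for no effect and high inhibitor control for full effect; nearly all actives have a fitted effect of over 50% in size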
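Test compounds were applied to CHO-M1 cells previously cultured for 16–30 h at 2000 per well. A small lithium amount accompanied them; after 30 min at 37C, IP1 was quantified by TR-FRET.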
HPGD block: HPGD (human) dehydrogenase inhibition; P15428; purified HPGD, NADH fluorescence kinetic, PGE2 substrate; Potency, µM, without a hit: top-dose activity change, negative = inhibition, usual class: inhibitors; 4.3% of 150,000 active; AID 894; active = well fitted inhibition curve with a large enough effect, not every such curve was filed as active; inconclusive = small, poorly fitted or top-dose-only effect, or another doubt; inactive = no such curve, though single readings can be large or run the other way; note: potency is the fitted concentration of half-maximal effect; % is set by controls: 0 for no effect and ±100 for the full control effect
Target sequence (P15428 whole entry, looked up): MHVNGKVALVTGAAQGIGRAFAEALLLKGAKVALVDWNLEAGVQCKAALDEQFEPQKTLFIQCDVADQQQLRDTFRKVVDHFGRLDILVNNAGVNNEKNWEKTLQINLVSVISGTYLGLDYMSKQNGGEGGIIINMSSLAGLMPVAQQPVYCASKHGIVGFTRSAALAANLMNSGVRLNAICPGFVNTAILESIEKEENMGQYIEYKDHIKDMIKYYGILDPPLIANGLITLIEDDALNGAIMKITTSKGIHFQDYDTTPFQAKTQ
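NADH formation kinetics: reaction with 30 uM PGE2 and 1 mM NAD+ (final), 20 nM enzyme, Tris-HCl pH 8 with Tween 20, after 15 min compound preincubation at room temperature. Fluorescence change, last versus first of five reads.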
HTT cytoprotect: cytoprotection in Huntington HTT-Q103 PC12 cell model; PC12 HTT-Q103 induced, cytoprotection, ATP luminescence, 40 h; Potency, µM (top dose mostly 56.4 µM), inactives show cytoprotection (ATP increase), hits mostly activators; 0.14% of 230,000 active; note: potency is the fitted concentration of half-maximal effect; % of control where 0% means no effect; nearly all actives have a fitted effect of over 45% in size
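Compounds added alongside 100 nM tebufenozide, which induces toxic Q103 huntingtin exon 1-GFP in stable PC12 cells; surviving cells quantified by luminescent ATP measurement. Medium: phenol red-free DMEM, 5% equine and 5% calf serum.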
IMPase inh: membrane-permeable compound that blocks inositol monophosphatase; P97697; CHO-M1 cells, IP1 accumulation, HTRF TR-FRET ratio; inhibition (IP1 accumulation), % at 46.1 µM; 120,000 tested, under 10 active; AID 901; active = well fitted curve in the direction sought with a large enough effect in the signal ratio, not every such curve was filed as active; inconclusive = small, poorly fitted or top-dose-only effect, or a change in a side signal; inactive = no such curve, though single readings can be large or run the other way; the % refers to the signal ratio;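 note: cells stimulated with carbachol in lithium chloride buffer; plate controls were DMSO basal wells for no effect and reference inhibitor wells for full effect; higher means more IMPase inhibition seen as more IP1 and lower FRET ratio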
Target sequence (P97697 whole entry, looked up): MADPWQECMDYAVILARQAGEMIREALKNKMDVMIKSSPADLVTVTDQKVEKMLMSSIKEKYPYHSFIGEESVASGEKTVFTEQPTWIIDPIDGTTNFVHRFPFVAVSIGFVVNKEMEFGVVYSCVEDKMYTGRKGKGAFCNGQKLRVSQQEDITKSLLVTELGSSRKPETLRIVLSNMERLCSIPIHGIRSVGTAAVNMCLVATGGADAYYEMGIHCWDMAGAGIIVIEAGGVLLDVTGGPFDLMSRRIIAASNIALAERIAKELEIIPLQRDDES
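Measured: the HTRF emission ratio (665/620 nm) plus the 620 nm donor channel, each fitted to the Hill equation to give AC50. Cells were CHO-M1 given compounds up to 46 uM and a 30 min carbachol stimulation at 37C.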
* hit, by the source's call; u = inconclusive; x = no result given; [ ] = remark or other dose. The list is not random: actives were taken first. Their share in the collection is about 9.4%. Unless noted, calls come from the whole dose curve; as a rule, active = well fitted curve in the direction sought with a large enough effect; inconclusive = small, poorly fitted or top-dose-only effect, or another doubt; inactive = no such curve, though single readings can be large; an effect the other way counts as inactive or inconclusive.

SMILES | HTT aggregate | ALDH1A1 block | IMPase Li cell | HPGD block | HTT cytoprotect | IMPase inh
O=C(CCCOc1ccc(Cl)cc1Cl)n1nnc2ccccc21 | -6.5% | 8.1% | -3.3% | 8.91µM* | 0.1%[10 µM] | -17.7
Cc1ccc(C(=O)ONc2ccc(N=NC(=O)c3ccccc3O)cc2)cc1 | 8.2% | u | 12.9%[38.3 µM] | 28.2µM* | -13.6%[10 µM] | -0.1
CC(=O)Oc1cc2cccc(OC(C)=O)c(=O)c2c(OC(C)=O)c1OC(C)=O | 9.5% | 3.98µM* | x | x | -56.6% | x
O=C(O)CCCCn1ccc(=O)[nH]c1=O | x | 7.0%[13.5 µM] | -3.7% | -6.2% | -2.7%[10 µM] | x
COc1ccc(CCNC(=O)C23CN(Cc4ccccc4)CC2C(c2cccc([N+](=O)[O-])c2)=NO3)cc1 (stereo not drawn) | 6.8% | 8.91µM* | -1.9% | -25.1% | 13.4%[10 µM] | 12.6
O=C(Nc1ccc2c(c1)OCCO2)c1ccc(Br)o1 | 12.1% | u | -5.4%[38.3 µM] | 28.2µM* | -66.4% | 5.2
COc1ccccc1/C=C/C=N/n1c(-c2ccccc2)n[nH]c1=S | 15.8%[9.22 µM] | 28.2µM* | x | x | -3.3%[10 µM] | x
O=C(C1CCCN(S(=O)(=O)c2ccc(F)cc2)C1)N(Cc1cccs1)C1CC1 (stereo not drawn) | u | 17.8µM* | 25.2%[38.3 µM] | -3.5% | -4.4%[10 µM] | 6.4
COc1ccc(NC(=O)c2ccco2)cc1NC(=O)c1cc(Cl)ccc1OC | x | x | x | x | x | -2.5
Cc1ccccc1Nc1nc(-c2sc(NC(=O)c3cccc(Cl)c3)nc2C)cs1 | -2.0% | 17.8µM* | -5.1%[38.3 µM] | -14.2% | -15.8% | 2.4
CCCCc1ccc(-n2nc3ccc(NC(=O)c4cc5ccccc5o4)cc3n2)cc1 | x | x | x | x | x | -5.9
C=C(C(C)=O)C(O)c1ccc2ccccc2c1 (stereo not drawn) | x | -6.5% | 4.4% | -1.1% | -24.5% | x
Cc1ccc(N/N=C/c2c(C)c(C#N)c(=O)n(C)c2O)cc1C | 16.0% | 0.794µM* | 17.0% | x | -13.1% | x
COc1ccc(-c2n[nH]c(=S)n2/N=C/C=C/c2ccccc2OC)cc1 | 21.8% | 1.1% | 3.7% | 1.26µM* | -31.4%[10 µM] | 8.0
CCCCCCCCc1nc(SC(C)C(=O)O)n[nH]1 (stereo not drawn) | -5.3% | 2.8% | 1.8% | x | -43.6% | x
O=C(c1ccco1)N1CCC2(CC1)CCN(c1ccccc1)CC2 | x | u | 11.6% | -9.1% | -7.7% | x
CC1CCCc2sc3ncn(N)c(=N)c3c21 (stereo not drawn) | 1.41µM* | 8.9% | -1.2% | x | -13.8% | x
O=C(NNC(=S)Nc1ccccc1Cl)c1ccncc1 | 2.6%[9.22 µM] | x | x | x | -5.6%[10 µM] | x
CCCCNC(=O)C(c1ccc(OCC(=O)OC)c(C(=O)OC)c1)N(Cc1ccccn1)C(=O)CCCCCN1C(=O)NC(c2ccc(-c3ccccc3)cc2)C(C(=O)OCc2ccccc2)=C1C (stereo not drawn) | x | 3.2% | -8.4% | -9.1% | -28.4% | x
COc1ccc(OCC(=O)c2c(O)c3ccccc3oc2=O)cc1 | 21.2% | u | 18.0%[38.3 µM] | 22.4µM* | -5.4% | -0.2
COc1ccc2o/c(=N\O)c(C(=O)Nc3ccccc3OC)cc2c1 | -2.8% | u | 24.5%[38.3 µM] | 12.6µM* | 4.2% | -0.8
CCC1(C)Cc2c(sc3nc(SC)n(-c4ccc(C)cc4)c(=O)c23)CO1 (stereo not drawn) | x | x | x | x | x | -5.3
CS(=O)(=O)N1CCc2cc(-c3csc(NC(=O)Cc4cccs4)n3)ccc21 | -3.1% | 12.6µM* | 46.1%[38.3 µM] | -13.7% | -23.6%[10 µM] | 14.5
CCOC(=O)c1ccc(-n2c(CN3CCC(O)CC3)nc3ccc([N+](=O)[O-])cc3c2=O)cc1 | 6.5% | u | 4.3% | x | -7.6% | x
CC(=O)c1cccc(NC(=S)NC(=O)Cc2ccccc2)c1 | 2.5% | u | -7.3% | x | -43.1% | x
SMILES | HTT aggregate | ALDH1A1 block | IMPase Li cell | HPGD block | HTT cytoprotect | IMPase inh
CCCCCCC(=O)Nc1ccc(C(=O)N2CCCC2)cc1 | 1.4% | u | 12.2%[38.3 µM] | 3.98µM* | -12.9% | -6.8
CC1CCN(CCCNC(=O)c2ccc3c(=O)n(Cc4ccc(Cl)cc4)c(=S)[nH]c3c2)CC1 | u | 15.8µM* | 1.0% | x | x | x
CC(=O)C1=C(C)NC(SCC(=O)c2ccc(Cl)c(Cl)c2)=C(C#N)C1c1ccco1 (stereo not drawn) | 12.6% | 2.82µM* | 9.7%[38.3 µM] | 22.4µM* | 5.3% | 8.4
NS(=O)(=O)c1ccc(Cl)cc1[N+](=O)[O-] | -26.2%[9.22 µM] | x | x | x | 2.4%[10 µM] | x
COc1ccc(CCNC(=O)Cn2c([N+](=O)[O-])cnc2C)cc1OC | 23.8%[9.22 µM] | 3.9% | 3.4% | x | 35.2%[10 µM] | x
Fc1ccc(N2CCN(c3nc(CN4CCOCC4)nc4scc(-c5ccccc5)c34)CC2)cc1 | 17.8µM* | 10.7% | 18.2% | x | -50.3% | x
CCOc1ccc(N(Cc2cc3ccc(C)cc3[nH]c2=O)C(=O)COC)cc1 | 1.7% | 17.8µM* | -0.9%[38.3 µM] | -12.8% | -14.7%[0.074 µM] | 3.8
COc1cccc(CNC(=O)Cn2cccc2)c1 | 6.6% | -1.3% | 4.6%[38.3 µM] | 14.1µM* | u | -2.6
C#CCOCCOCCOCCNc1nc(N2CCN(C(=O)[C@H](Cc3ccc(O)cc3)n3cc([C@@H](N)CC(C)C)nn3)CC2)nc(N2CCN(C(=O)[C@H](Cc3ccc(O)cc3)n3cc([C@@H](N)CC(C)C)nn3)CC2)n1 | 5.9%[9.22 µM] | 15.8µM* | 16.2% | x | 24.7%[10 µM] | x
O=C(CN1C(=O)C2CC=CCC2C1=O)N1CCN(c2ccc([N+](=O)[O-])cc2)CC1 (stereo not drawn) | 4.7%[9.22 µM] | 25.1µM* | x | x | 5.5%[10 µM] | x
COc1ccc(-c2c(C#N)c(SCC(N)=O)nc3c2CCCC3)cc1 | 7.2% | u | u | 0.3% | -8.8%[10 µM] | 1.2
CCOc1ccc(NC(=O)CN2CCN(CC(=O)Nc3cc(OC)cc(OC)c3)CC2)cc1 | 3.4% | 11.2µM* | 21.9%[38.3 µM] | -10.8% | -10.9% | 10.8
CCCc1cc(NC(=O)CCl)n(-c2ccccc2)n1 | -0.7% | 0.891µM* | 0.8% | x | 22.7%[10 µM] | x
O=C(COC(=O)c1cc(-c2cccs2)nc2ccccc12)c1ccc(Br)cc1 | x | x | x | x | x | -1.6
COc1ccc(Cc2nnc(SCC(=O)N3CCCC(C)C3)o2)cc1 (stereo not drawn) | x | 0.891µM* | 9.0% | x | x | x
CC(=O)c1c(C)oc2ccc(N(C(=O)Oc3ccccc3)S(=O)(=O)c3ccc(Br)cc3)cc12 | x | x | x | x | x | 5.8
CNC(=O)c1sccc1-n1cccc1 | -5.6% | -5.1% | 6.0%[38.3 µM] | -7.2% | 4.9% | 0.6
CC(C)N(c1ccccc1)c1ccc(NC(=O)CCl)cc1 | u | 0.398µM* | 3.7% | x | 7.4%[10 µM] | x
CC(C)OCC(O)CSc1ccccn1 (stereo not drawn) | -4.1% | -2.8% | -18.6%[38.3 µM] | 17.8µM* | 12.6% | 12.1
CC1=C/C(=N/O)C([C@H]2C=C(C)CC(C)(C)[C@@H]2O)C(C)(C)C1 (stereo partly drawn) | x | 6.7%[13.5 µM] | 1.3% | -4.8% | -5.2%[10 µM] | x
CCOc1ccc(/C=C/C(=O)c2ccc(-c3ccccc3)cc2)cc1 | 7.1% | -9.6% | -3.7% | -17.3% | 11.3%[10 µM] | x
